The supplement of paper PMC10849652
The full data set covers some 7,900 targets. This sample favours those with a hit. About 0.6% of all pairs of compound and target were hits.

What was measured:
Assay in all cases: log2 fold change, soluble protein after heating vs DMSO (PISA); higher = thermal stabilisation; K562 cells, 10 uM, 30 min; active = over 0.2 and 3.5 SD of the protein, either way, in both replicates (recomputed)
[1] = compound: CS(=O)(=O)c1ccc(-c2cnc(N)c(C(=O)Nc3ccccc3)n2)cc1
Outline: (§1)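 Thermal stability values are relative to control samples and come from duplicates. They are expressed as log2 fold changes. For measurement, K562 cells (2×10^6 cells/mL) received 10 μM compound for 30 min, and aliquots were heated for 3 min over 48°C-58°C, pooled, and extracted at 4°C in PBS with 0.5% NP-40. Soluble protein, the supernatant after 21,000xg for 90 min, was quantified by TMTpro 16plex LC-MS/MS with equalised channel sums.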

crizotinib = compound: C[C@@H](Oc1cc(-c2cnn(C3CCNCC3)c2)cnc1N)c1c(Cl)ccc(F)c1Cl [crizotinib]
Outline: as §1

[2] = compound: C[C@@H]1COCCN1C2=NC(=NC(=C2)C3(CC3)S(=O)(=O)C)C4=C5C=CNC5=CC=C4
Outline: as §1

[3] = compound: C[C@H](C1=CC=C(C=C1)C(=O)NC2=C3C=CNC3=NC=C2)N
Outline: as §1

duvelisib = compound: C[C@H](Nc1ncnc2nc[nH]c12)c1cc2cccc(Cl)c2c(=O)n1-c1ccccc1 [duvelisib]
Outline: as §1

gandotinib = compound: Cc1cc(Nc2cc(CN3CCOCC3)c3nc(C)c(Cc4ccc(Cl)cc4F)n3n2)n[nH]1 [gandotinib]
Outline: as §1

tozasertib = compound: Cc1cc(Nc2cc(N3CCN(C)CC3)nc(Sc3ccc(NC(=O)C4CC4)cc3)n2)n[nH]1 [tozasertib]
Outline: as §1

[4] = compound: Cc1cc(SCc2sc(-c3ccc(C(F)(F)F)cc3)nc2C)ccc1OCC(=O)O
Outline: as §1

doramapimod = compound: Cc1ccc(-n2nc(C(C)(C)C)cc2NC(=O)Nc2ccc(OCCN3CCOCC3)c3ccccc23)cc1 [doramapimod]
Outline: as §1

ispinesib = compound: Cc1ccc(C(=O)N(CCCN)[C@@H](c2nc3cc(Cl)ccc3c(=O)n2Cc2ccccc2)C(C)C)cc1 [ispinesib]
Outline: as §1

bafetinib = compound: Cc1ccc(NC(=O)c2ccc(CN3CC[C@H](N(C)C)C3)c(C(F)(F)F)c2)cc1Nc1nccc(-c2cncnc2)n1 [bafetinib]
Outline: as §1

[5] = compound: Cc1cccc(CC(=O)N2CCc3c2ccc(-c2cn(C)c4ncnc(N)c24)c3F)n1
Outline: as §1

nilotinib = compound: Cc1cn(-c2cc(NC(=O)c3ccc(C)c(Nc4nccc(-c5cccnc5)n4)c3)cc(C(F)(F)F)c2)cn1 [nilotinib]
Outline: as §1

[6] = compound: Cc1nc(Nc2n[nH]c3c2CN(C(=O)N[C@H](CN(C)C)c2ccccc2)C3(C)C)c2sccc2n1
Outline: as §1

dasatinib = compound: Cc1nc(Nc2ncc(C(=O)Nc3c(C)cccc3Cl)s2)cc(N2CCN(CCO)CC2)n1 [dasatinib]
Outline: as §1

[7] = compound: Cc1ncc(-c2ccnc(Nc3ccc(S(C)(=O)=O)cc3)n2)n1C(C)C
Outline: as §1

[8] = compound: Cn1cc(-c2ccc3c(c2)CCN3C(=O)Cc2cccc(C(F)(F)F)c2)c2c(N)ncnc21
Outline: as §1

[9] = compound: Cn1cc(-c2ccc3nnc(C(F)(F)c4ccc5ncccc5c4)n3n2)cn1
Outline: as §1

tipifarnib = compound: Cn1cncc1[C@@](N)(c1ccc(Cl)cc1)c1ccc2c(c1)c(-c1cccc(Cl)c1)cc(=O)n2C [tipifarnib]
Outline: as §1

mubritinib = compound: FC(F)(F)c1ccc(/C=C/c2nc(COc3ccc(CCCCn4ccnn4)cc3)co2)cc1 [mubritinib]
Outline: as §1

Measured: log2 fold change

ITIH4 (UniProt Q14624)
inactive: [1] -0.107 | crizotinib -0.102 | [2] 0.129 | [3] -0.005 | duvelisib 0.103 | gandotinib -0.387 | tozasertib -0.033 | [4] -0.031 | doramapimod -0.291 | ispinesib -0.402 | bafetinib -0.319 | [5] 0.117 | nilotinib -0.259 | [6] 0.194 | dasatinib 0.039 | [7] 0.225 | [8] 0.148 | [9] 0.114 | tipifarnib -0.038 | mubritinib -0.134

MAP4 (UniProt E7EVA0)
inactive: [1] 0.023 | crizotinib -0.02 | [2] -0.222 | [3] 0.231 | duvelisib -0.084 | gandotinib -0.001 | tozasertib 0.124 | [4] -0.017 | doramapimod 0.136 | ispinesib -0.134 | bafetinib 0.311 | [5] -0.028 | nilotinib -0.014 | [6] 0.015 | dasatinib 0.168 | [7] -0.018 | [8] -0.166 | [9] -0.036 | tipifarnib 0.019 | mubritinib 0.055

MAPKAPK3 (UniProt Q16644)
UniProt Q16644, sequence (Q16644 whole entry, looked up): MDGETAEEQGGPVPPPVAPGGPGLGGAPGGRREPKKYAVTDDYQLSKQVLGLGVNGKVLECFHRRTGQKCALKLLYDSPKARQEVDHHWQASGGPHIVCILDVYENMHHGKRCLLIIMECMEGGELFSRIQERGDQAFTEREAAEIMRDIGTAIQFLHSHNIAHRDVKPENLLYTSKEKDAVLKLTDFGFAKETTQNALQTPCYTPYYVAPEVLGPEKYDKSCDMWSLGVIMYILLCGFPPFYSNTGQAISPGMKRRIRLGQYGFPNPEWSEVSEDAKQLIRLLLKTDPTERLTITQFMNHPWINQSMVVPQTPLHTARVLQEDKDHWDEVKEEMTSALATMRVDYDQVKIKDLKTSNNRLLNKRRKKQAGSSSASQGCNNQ
inactive: [1] -0.033 | crizotinib -0.078 | [2] 0.048 | [3] 0.115 | duvelisib 0.015 | gandotinib -0.043 | tozasertib 0.014 | [4] -0.021 | doramapimod 0.314 | ispinesib -0.111 | bafetinib 0.258 | [5] 0 | nilotinib 0.281 | [6] -0.03 | dasatinib 0.002 | [7] -0.032 | [8] -0.005 | [9] 0 | tipifarnib -0.048 | mubritinib -0.04

LMNA (UniProt P02545)
UniProt P02545, sequence (P02545 whole entry, looked up): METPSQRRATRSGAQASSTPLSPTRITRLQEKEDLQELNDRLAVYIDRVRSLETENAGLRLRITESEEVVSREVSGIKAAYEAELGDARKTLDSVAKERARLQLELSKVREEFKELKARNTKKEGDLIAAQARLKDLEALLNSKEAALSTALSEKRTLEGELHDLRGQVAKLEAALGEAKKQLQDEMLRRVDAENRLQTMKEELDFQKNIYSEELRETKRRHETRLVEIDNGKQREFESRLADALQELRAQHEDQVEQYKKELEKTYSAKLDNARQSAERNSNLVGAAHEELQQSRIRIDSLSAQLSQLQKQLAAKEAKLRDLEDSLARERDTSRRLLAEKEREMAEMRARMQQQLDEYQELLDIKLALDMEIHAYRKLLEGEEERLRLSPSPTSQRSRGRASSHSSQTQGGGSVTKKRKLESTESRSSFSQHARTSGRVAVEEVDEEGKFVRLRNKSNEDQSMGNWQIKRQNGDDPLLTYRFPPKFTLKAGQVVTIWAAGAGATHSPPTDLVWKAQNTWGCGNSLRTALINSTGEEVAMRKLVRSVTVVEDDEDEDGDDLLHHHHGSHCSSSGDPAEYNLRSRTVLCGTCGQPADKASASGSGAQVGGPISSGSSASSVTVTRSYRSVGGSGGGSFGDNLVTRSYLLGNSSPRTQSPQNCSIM
active: [3] -0.231 | ispinesib 0.214
inactive: [1] -0.054 | crizotinib 0.064 | [2] 0.102 | duvelisib -0.013 | gandotinib -0.098 | tozasertib 0.069 | [4] -0.035 | doramapimod 0.018 | bafetinib -0.011 | [5] -0.025 | nilotinib 0.065 | [6] -0.116 | dasatinib 0.097 | [7] -0.179 | [8] -0.04 | [9] -0.043 | tipifarnib 0.064 | mubritinib -0.069

LARP7 isoform 3 (UniProt Q4G0J3)
active: [6] -0.298
inactive: [1] -0.001 | crizotinib 0.022 | [2] 0.068 | [3] -0.077 | duvelisib -0.013 | gandotinib -0.065 | tozasertib 0.071 | [4] 0.088 | doramapimod 0.012 | ispinesib -0.007 | bafetinib -0.045 | [5] 0.041 | nilotinib 0.01 | dasatinib -0.063 | [7] -0.249 | [8] 0.021 | [9] 0.029 | tipifarnib 0.021 | mubritinib -0.05

LTO1 (UniProt Q8WV07)
UniProt Q8WV07, sequence (Q8WV07 whole entry, looked up): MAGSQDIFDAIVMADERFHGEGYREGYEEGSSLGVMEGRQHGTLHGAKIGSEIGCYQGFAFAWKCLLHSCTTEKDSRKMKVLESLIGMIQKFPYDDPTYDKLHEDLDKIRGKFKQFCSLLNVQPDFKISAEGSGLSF
inactive: [1] 0.011 | crizotinib 0.048 | [2] -0.083 | [3] -0.063 | duvelisib 0.078 | gandotinib -0.026 | tozasertib -0.007 | [4] -0.042 | doramapimod 0.032 | ispinesib 0.051 | bafetinib -0.013 | [5] -0.004 | nilotinib -0.036 | [6] -0.072 | dasatinib 0 | [7] 0.039 | [8] -0.025 | [9] -0.02 | tipifarnib -0.063 | mubritinib 0.038

L2HGDH (UniProt Q9H9P8)
UniProt Q9H9P8, sequence (Q9H9P8 whole entry, looked up): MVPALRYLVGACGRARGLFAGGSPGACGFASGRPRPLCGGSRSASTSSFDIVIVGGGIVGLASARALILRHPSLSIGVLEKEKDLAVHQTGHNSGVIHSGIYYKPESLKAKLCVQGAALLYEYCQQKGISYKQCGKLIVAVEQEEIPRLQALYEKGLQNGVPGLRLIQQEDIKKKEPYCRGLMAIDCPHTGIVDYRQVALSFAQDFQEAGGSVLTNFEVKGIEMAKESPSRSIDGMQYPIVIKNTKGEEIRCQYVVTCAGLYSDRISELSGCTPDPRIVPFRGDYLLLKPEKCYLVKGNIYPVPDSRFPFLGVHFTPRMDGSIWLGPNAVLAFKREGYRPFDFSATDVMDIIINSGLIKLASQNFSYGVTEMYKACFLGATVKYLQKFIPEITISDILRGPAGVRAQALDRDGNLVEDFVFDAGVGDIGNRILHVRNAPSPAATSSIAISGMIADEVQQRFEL
inactive: [1] 0.04 | crizotinib -0.081 | [2] 0.124 | [3] -0.025 | duvelisib 0.063 | gandotinib 0.024 | tozasertib -0.082 | [4] 0.039 | doramapimod -0.02 | ispinesib -0.083 | bafetinib -0.089 | [5] -0.037 | nilotinib 0.06 | [6] 0.002 | dasatinib -0.046 | [7] -0.002 | [8] 0.077 | [9] 0.053 | tipifarnib 0.021 | mubritinib 0.061

MAPKAPK5 (UniProt Q8IW41)
inactive: [1] 0.012 | crizotinib -0.046 | [2] 0.027 | [3] 0.069 | duvelisib 0.056 | gandotinib 0.297 | tozasertib -0.042 | [4] -0.013 | doramapimod 0.141 | ispinesib -0.017 | bafetinib 0.123 | [5] -0.014 | nilotinib 0.057 | [6] -0.035 | dasatinib -0.031 | [7] 0.052 | [8] -0.065 | [9] -0.074 | tipifarnib -0.083 | mubritinib 0.075

IPO7 (UniProt O95373)
UniProt O95373, sequence (O95373 whole entry, looked up): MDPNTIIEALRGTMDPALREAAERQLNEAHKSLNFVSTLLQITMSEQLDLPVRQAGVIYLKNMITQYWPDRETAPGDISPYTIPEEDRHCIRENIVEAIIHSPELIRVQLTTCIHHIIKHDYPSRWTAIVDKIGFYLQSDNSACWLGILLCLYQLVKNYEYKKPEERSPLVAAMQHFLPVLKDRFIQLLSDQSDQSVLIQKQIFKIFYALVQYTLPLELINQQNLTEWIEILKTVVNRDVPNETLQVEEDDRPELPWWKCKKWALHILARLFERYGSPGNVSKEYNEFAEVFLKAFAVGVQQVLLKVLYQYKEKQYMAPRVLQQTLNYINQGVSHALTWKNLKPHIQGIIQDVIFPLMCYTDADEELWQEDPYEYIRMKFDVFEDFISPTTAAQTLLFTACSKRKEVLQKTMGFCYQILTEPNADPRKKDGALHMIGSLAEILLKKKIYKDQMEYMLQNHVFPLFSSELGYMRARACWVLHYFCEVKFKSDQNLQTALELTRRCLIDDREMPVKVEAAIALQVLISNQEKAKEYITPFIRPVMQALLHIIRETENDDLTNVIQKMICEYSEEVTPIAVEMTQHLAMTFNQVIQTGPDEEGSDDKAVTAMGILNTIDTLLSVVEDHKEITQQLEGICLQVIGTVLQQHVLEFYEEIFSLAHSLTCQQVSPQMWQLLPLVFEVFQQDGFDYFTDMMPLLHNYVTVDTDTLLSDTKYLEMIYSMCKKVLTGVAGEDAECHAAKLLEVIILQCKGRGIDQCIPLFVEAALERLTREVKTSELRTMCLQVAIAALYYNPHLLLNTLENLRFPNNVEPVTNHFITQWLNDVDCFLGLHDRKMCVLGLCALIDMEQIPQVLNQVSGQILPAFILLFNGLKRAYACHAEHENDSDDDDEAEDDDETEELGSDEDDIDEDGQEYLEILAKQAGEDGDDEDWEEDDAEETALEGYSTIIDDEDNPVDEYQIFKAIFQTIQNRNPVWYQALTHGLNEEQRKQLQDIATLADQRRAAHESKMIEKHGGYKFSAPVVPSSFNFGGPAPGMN
inactive: [1] -0.011 | crizotinib -0.138 | [2] 0.042 | [3] -0.07 | duvelisib 0.029 | gandotinib -0.185 | tozasertib 0.102 | [4] 0.073 | doramapimod -0.054 | ispinesib -0.077 | bafetinib -0.018 | [5] 0.035 | nilotinib -0.058 | [6] -0.044 | dasatinib -0.074 | [7] -0.091 | [8] -0.018 | [9] 0.008 | tipifarnib -0.126 | mubritinib 0.079

KIFBP (UniProt Q96EK5)
UniProt Q96EK5, sequence (Q96EK5 whole entry, looked up): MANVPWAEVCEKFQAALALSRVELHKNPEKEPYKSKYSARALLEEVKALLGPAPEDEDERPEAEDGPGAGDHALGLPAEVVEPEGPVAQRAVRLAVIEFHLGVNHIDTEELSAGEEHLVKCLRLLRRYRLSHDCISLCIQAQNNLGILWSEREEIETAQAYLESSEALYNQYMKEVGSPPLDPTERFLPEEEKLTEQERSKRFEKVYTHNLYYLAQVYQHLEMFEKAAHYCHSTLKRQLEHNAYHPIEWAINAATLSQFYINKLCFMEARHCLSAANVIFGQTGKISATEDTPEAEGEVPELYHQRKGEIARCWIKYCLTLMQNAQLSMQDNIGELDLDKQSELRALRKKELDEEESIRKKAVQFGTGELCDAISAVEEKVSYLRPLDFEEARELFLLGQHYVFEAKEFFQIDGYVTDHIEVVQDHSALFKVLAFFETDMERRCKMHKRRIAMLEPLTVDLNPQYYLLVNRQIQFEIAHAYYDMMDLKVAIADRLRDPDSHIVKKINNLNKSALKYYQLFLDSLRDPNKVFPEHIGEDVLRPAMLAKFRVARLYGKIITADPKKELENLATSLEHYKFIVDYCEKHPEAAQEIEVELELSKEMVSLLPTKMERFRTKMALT
inactive: [1] -0.036 | crizotinib -0.025 | [2] 0.079 | [3] 0.08 | duvelisib 0.007 | gandotinib -0.051 | tozasertib 0.065 | [4] 0.085 | doramapimod -0.053 | ispinesib -0.139 | bafetinib 0.006 | [5] 0.094 | nilotinib -0.162 | [6] -0.079 | dasatinib -0.114 | [7] -0.004 | [8] -0.084 | [9] -0.046 | tipifarnib -0.063 | mubritinib -0.078

LNPK (UniProt Q9C0E8)
UniProt Q9C0E8, sequence (Q9C0E8 whole entry, looked up): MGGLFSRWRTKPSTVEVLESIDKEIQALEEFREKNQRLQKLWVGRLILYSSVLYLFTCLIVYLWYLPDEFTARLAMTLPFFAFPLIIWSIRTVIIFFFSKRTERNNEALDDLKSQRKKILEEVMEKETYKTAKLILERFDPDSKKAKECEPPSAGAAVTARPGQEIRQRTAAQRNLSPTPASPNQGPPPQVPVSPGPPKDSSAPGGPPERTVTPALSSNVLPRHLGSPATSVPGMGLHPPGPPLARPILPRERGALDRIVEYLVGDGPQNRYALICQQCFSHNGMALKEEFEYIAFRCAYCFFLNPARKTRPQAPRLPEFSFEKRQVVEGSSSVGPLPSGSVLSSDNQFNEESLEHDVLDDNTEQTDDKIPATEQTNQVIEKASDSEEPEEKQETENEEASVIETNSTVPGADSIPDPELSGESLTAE
inactive: [1] -0.016 | crizotinib 0.077 | [2] 0.007 | [3] -0.036 | duvelisib -0.017 | gandotinib -0.022 | tozasertib 0.002 | [4] -0.085 | doramapimod -0.044 | ispinesib 0.022 | bafetinib -0.081 | [5] -0.035 | nilotinib -0.001 | [6] -0.009 | dasatinib 0.052 | [7] -0.007 | [8] 0.025 | [9] 0.011 | tipifarnib 0.054 | mubritinib 0.072

LYN (UniProt P07948)
UniProt P07948, sequence (P07948 whole entry, looked up): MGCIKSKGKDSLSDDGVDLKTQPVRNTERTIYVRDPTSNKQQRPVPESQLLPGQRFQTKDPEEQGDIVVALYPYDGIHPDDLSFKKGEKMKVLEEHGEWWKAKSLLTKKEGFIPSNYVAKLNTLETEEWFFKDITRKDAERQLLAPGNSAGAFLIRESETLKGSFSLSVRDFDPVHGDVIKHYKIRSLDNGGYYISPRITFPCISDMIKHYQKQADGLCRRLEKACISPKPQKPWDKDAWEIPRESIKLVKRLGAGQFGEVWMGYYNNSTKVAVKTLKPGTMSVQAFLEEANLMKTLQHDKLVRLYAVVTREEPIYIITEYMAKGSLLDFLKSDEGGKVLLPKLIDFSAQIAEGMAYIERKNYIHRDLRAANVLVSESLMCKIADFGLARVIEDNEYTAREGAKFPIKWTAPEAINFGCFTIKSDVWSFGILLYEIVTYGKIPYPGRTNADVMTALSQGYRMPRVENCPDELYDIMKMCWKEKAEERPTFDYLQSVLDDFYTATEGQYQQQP
active: [6] -0.414 | dasatinib -0.419
inactive: [1] -0.023 | crizotinib -0.142 | [2] -0.101 | [3] -0.01 | duvelisib 0.118 | gandotinib -0.015 | tozasertib -0.085 | [4] 0.132 | doramapimod 0.065 | ispinesib -0.094 | bafetinib 0.26 | [5] 0.008 | nilotinib 0.062 | [7] -0.043 | [8] -0.06 | [9] 0.034 | tipifarnib -0.005 | mubritinib -0.003

LIMD1 (UniProt Q9UGP4)
UniProt Q9UGP4, sequence (Q9UGP4 whole entry, looked up): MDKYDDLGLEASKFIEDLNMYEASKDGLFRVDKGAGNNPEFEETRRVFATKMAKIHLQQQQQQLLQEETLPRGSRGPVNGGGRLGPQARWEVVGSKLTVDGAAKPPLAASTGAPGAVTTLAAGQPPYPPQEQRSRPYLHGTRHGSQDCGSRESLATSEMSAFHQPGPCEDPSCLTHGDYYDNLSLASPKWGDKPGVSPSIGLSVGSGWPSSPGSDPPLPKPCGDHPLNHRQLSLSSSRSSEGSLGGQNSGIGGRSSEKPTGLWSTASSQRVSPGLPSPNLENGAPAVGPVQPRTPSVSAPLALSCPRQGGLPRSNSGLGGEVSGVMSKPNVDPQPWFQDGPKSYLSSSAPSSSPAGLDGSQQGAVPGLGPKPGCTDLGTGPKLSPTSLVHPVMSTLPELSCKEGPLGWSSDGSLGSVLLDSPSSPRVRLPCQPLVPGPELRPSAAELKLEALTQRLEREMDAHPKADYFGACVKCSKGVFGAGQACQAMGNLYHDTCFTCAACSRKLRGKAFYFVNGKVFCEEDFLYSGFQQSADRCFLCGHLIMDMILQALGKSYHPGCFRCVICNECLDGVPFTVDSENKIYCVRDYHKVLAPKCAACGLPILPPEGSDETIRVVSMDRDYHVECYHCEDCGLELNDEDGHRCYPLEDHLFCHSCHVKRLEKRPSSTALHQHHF
inactive: [1] -0.03 | crizotinib 0.005 | [2] -0.007 | [3] -0.071 | duvelisib -0.032 | gandotinib 0.011 | tozasertib 0.039 | [4] 0.042 | doramapimod -0.01 | ispinesib 0.008 | bafetinib -0.143 | [5] 0.017 | nilotinib 0.023 | [6] -0.085 | dasatinib 0.001 | [7] -0.008 | [8] 0.021 | [9] -0.015 | tipifarnib -0.071 | mubritinib 0.012

ITPRIP (UniProt Q8IWB1)
inactive: [1] -0.002 | crizotinib 0.056 | [2] 0.012 | [3] -0.039 | duvelisib 0.005 | gandotinib -0.049 | tozasertib 0.045 | [4] 0.038 | doramapimod 0.062 | ispinesib -0.037 | bafetinib -0.126 | [5] -0.016 | nilotinib -0.109 | [6] 0.035 | dasatinib -0.041 | [7] -0.08 | [8] 0.073 | [9] 0.012 | tipifarnib -0.007 | mubritinib 0.061

LBR (UniProt Q14739)
active: gandotinib -0.359
inactive: [1] 0.025 | crizotinib 0.152 | [2] 0.016 | [3] -0.031 | duvelisib -0.014 | tozasertib -0.026 | [4] 0.017 | doramapimod -0.02 | ispinesib -0.08 | bafetinib 0.113 | [5] 0.101 | nilotinib -0.201 | [6] -0.007 | dasatinib -0.017 | [7] -0.018 | [8] 0.041 | [9] 0.012 | tipifarnib -0.141 | mubritinib 0.026

INTS7 (UniProt Q9NVH2)
inactive: [1] 0.009 | crizotinib -0.133 | [2] -0.053 | [3] -0.054 | duvelisib 0 | gandotinib 0.211 | tozasertib 0.008 | [4] 0.014 | doramapimod -0.091 | ispinesib -0.036 | bafetinib 0.02 | [5] 0.033 | nilotinib -0.054 | [6] -0.025 | dasatinib -0.109 | [7] 0.114 | [8] -0.021 | [9] 0.017 | tipifarnib -0.132 | mubritinib -0.123
